A short description of assay [1]: Primary qHTS for small molecule stabilizers of the endoplasmic reticulum resident proteome: Secreted ER Calcium Modulated Protein (SERCaMP) assay (AID 1508630). A digest of the protocol:
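GLuc-SERCaMP-expressing SH-SY5Y cells, pretreated 16 h with compound, are challenged with thapsigargin to empty ER calcium stores; after 4 h, coelenterazine is added directly to the medium and luminescence is imaged.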

A short description of assay [2]: A High-Content qHTS Against Drug Library for the Identification of Small Molecules that Inhibit DYT1 Early Onset Primary Dystonia-Associated Cell Pathology (AID 1645839; calls by dose curve; further: potency means the concentration at half of the fitted maximal effect). A digest of the protocol:
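Readout: %pathology, the punctate EGFP-TorsinA distribution from imaging, as the primary channel and cell count as the toxicity counterscreen. HEK293 Flp-In cells expressing delE TorsinA were induced with tetracycline and treated with compound for 48 h.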
(qHTS replaces the single test concentration by a dilution series.)

In assay [3] the target is Cytochrome P450 2C9 (Homo sapiens) (UniProt P11712). In words: Cytochrome P450 family 2 subfamily C member 9 (CYP2C9) small molecule antagonists: luciferase biochemical (cell-free) qHTS assay (AID 1645842; active means well fitted curve in the direction sought with a large enough effect in the repeat runs; an effect the other way counts as inactive or inconclusive; further: nearly all actives have a fitted effect of over 55% in size; further: potency means the concentration at half of the fitted maximal effect). The procedure, abridged: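 Luminescence, after 20 min with luciferin detection reagent, reflected CYP2C9 turnover during a 1 h NADPH-driven reaction at 37C. Enzyme-substrate mix contained 0.4% bovine serum albumin and was preincubated with compound 10 min at room temperature.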

In assay [4] the target is Cytochrome P450 2D6 (Homo sapiens) (UniProt P10635). In words: Cytochrome P450 family 2 subfamily D member 6 (CYP2D6) small molecule antagonists: luciferase biochemical (cell-free) qHTS assay (AID 1645840; active means well fitted curve in the direction sought with a large enough effect in the repeat runs; an effect the other way counts as inactive or inconclusive; further: series mostly up to about 57 µM; nearly all actives have a fitted effect of over 55% in size). A digest of the protocol: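 P450-Glo luminescent screen: recombinant CYP2D6 enzyme–proluciferin substrate mix preincubated with compound 10 min at room temperature, then NADPH regeneration added for 1 h at room temperature. Detection reagent added for 20 min; luciferin light read as relative luminescence units.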

Assay [5] has as its target Cytochrome P450 3A4 (Homo sapiens) (UniProt P08684). In words: Cytochrome P450 family 3 subfamily A member 4 (CYP3A4) small molecule antagonists: luciferase qHTS assay (AID 1645841; active means well fitted curve in the direction sought with a large enough effect in the repeat runs; an effect the other way counts as inactive or inconclusive; further: nearly all actives have a fitted effect of over 45% in size). The procedure, abridged:
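P450-Glo CYP3A4 enzyme with proluciferin substrate was preincubated with DMSO-dissolved compounds for 10 min at room temperature. NADPH regeneration solution started a 1 h reaction. Detection reagent stopped it, and luminescence was read after 20 min.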

Results filed as inconclusive are left out. A call without a number means that no potency is given here. Activity calls are given as the source filed them. Unless noted, the call rests on the fitted dose curve; in most records, active means well fitted curve in the direction sought with a large enough effect; inconclusive means small, poorly fitted or top-dose-only effect, or another doubt; inactive means no such curve, though single readings can be large; an effect the other way counts as inactive or inconclusive.

Sequence of Cytochrome P450 2D6 (Homo sapiens) (P10635 whole entry, looked up): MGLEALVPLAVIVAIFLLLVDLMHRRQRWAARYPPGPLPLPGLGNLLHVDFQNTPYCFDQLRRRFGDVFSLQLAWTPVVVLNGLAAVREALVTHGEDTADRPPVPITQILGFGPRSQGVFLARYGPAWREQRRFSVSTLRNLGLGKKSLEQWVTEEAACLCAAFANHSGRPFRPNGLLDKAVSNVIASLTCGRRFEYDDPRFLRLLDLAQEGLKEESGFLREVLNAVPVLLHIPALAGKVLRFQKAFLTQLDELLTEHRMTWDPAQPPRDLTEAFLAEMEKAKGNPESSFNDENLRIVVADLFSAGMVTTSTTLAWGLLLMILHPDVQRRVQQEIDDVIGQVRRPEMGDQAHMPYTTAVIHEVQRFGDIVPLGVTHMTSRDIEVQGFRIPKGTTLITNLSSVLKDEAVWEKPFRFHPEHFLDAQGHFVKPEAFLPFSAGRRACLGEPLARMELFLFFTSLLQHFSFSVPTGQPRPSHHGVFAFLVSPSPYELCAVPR
Sequence of Cytochrome P450 2C9 (Homo sapiens) (P11712 whole entry, looked up): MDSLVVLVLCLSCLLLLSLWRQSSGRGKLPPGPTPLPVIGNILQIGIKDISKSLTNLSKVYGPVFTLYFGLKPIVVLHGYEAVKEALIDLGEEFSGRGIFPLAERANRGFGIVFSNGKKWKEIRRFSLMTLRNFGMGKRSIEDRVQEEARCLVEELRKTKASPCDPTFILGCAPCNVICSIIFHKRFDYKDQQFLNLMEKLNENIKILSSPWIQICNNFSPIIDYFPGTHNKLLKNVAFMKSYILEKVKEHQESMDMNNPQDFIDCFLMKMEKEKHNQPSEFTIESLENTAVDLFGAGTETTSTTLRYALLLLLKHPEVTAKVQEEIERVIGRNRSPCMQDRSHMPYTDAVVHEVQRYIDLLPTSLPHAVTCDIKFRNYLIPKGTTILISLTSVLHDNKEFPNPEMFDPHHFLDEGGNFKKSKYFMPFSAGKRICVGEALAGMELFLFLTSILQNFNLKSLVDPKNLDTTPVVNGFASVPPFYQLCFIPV
Sequence of Cytochrome P450 3A4 (Homo sapiens) (P08684 whole entry, looked up): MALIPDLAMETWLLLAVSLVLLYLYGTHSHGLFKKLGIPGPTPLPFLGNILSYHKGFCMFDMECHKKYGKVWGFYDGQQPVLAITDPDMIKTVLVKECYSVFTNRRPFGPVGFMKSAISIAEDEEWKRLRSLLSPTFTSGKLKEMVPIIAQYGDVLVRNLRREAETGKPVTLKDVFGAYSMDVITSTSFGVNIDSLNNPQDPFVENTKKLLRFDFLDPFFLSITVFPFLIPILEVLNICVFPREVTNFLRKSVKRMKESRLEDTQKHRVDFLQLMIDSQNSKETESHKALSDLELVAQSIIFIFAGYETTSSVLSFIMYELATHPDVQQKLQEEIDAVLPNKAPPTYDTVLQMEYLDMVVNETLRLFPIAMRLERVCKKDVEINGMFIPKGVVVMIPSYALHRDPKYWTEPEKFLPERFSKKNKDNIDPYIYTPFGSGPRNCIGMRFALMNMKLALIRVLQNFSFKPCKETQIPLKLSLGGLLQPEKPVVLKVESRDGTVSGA

Consider `CC/C(=C(\c1ccccc1)c1ccc(OCCN(C)C)cc1)c1ccccc1`, for which the Potency entry in assay [1] was “inactive”. Besides, the Potency in assay [2] was 11.2 µM (active). Take `O=C1C[C@@H](c2ccc(O)cc2)Oc2cc(O)cc(O)c21`: the Potency entry in assay [1] is “inactive”. Also, in assay [3], the Potency is 5.35 µM (active).

Take `CO[C@H]1C(=O)[C@]2(C)[C@@H](OC)C[C@H]3OC[C@@]3(OC(C)=O)[C@H]2[C@H](OC(=O)c2ccccc2)[C@]2(O)C[C@H](OC(=O)[C@H](O)[C@@H](NC(=O)OC(C)(C)C)c3ccccc3)C(C)=C1C2(C)C`: the Potency result in assay [1] is “inactive”. Still for that read-out and setting: for `COc1cc(O)c2c(c1)C(=O)c1cc(C)cc(O)c1C2=O` the value was “inactive”. The same measure, in the same setting: for `CC1(C)CCC2=C(O1)c1ccccc1C(=O)C2=O` the value was “inactive”; for `CC1(C)CCC(CN2CCN(c3ccc(C(=O)NS(=O)(=O)c4ccc(NCC5CCOCC5)c([N+](=O)[O-])c4)c(Oc4cnc5[nH]ccc5c4)c3)CC2)=C(c2ccc(Cl)cc2)C1`, “inactive”.

For the compound `COc1cc(N2CCC(N3CCN(C)CC3)CC2)ccc1Nc1ncnc(Nc2ccccc2S(=O)(=O)C(C)C)n1`, the Potency result in assay [1], in assay [4] and in assay [3] was “inactive” each time. As to `COc1ccc(-c2cc(=O)c3c(O)cc(O)cc3o2)cc1O`, the Potency entry in assay [1] is “inactive”. With `CC#CCn1c(N2CCC[C@@H](N)C2)nc2c1c(=O)n(Cc1nc(C)c3ccccc3n1)c(=O)n2C`, the Potency entry in assay [1] was “inactive”. On the same count and under the same terms, in the case of `NC(=O)c1cnc(-c2ccc(C3(N)CCC3)cc2)c(-c2ccccc2)c1` it was “inactive”. In the case of `C[N+](C)(C)CC(=O)O`, the Potency entry in assay [2], in assay [4] and in assay [3] was “inactive” each time.

On to `CC(=O)CCCCn1c(=O)c2c(ncn2C)n(C)c1=O`, for which the Potency result in assay [2], in assay [4] and in assay [3] was “inactive” in each case. Regarding `NC1CCC(Nc2nc(Nc3ccc(C(=O)N4CCCCC4)cc3)c3ncn(-c4cccc(F)c4)c3n2)CC1` (stereo not given), in assay [1], the Potency entry is “inactive”. For `O=c1[nH]cnc2c1ncn2[C@H]1CC[C@@H](CO)O1`, the Potency entry in assay [1], in assay [2] and in assay [3] was “inactive” each time. Moreover, in assay [5], the result was inactive.

(Values after PubChem BioAssay (NCATS).)
